The source of these data is PubChem BioAssay (NCATS).

For test [1], the system named is C33A. The experiment in a line: Primary qHTS to identify gynecologic anti-cancer compounds using libraries of approved drugs and bioactive compounds (AID 1345084). Also: nearly all actives have a fitted effect of over 55% in size. The settings on record: Gynecologic cancer cell panel viability, ATPlite luminescence, 48 h; series mostly up to 57.5 µM. In outline:
(§1)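 Cytotoxicity screen measuring ATP content by luciferase luminescence. Each compound is applied at five concentrations for 48 h at 37 C with 5% CO2.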

Test [2] concerns CASKI. Described as above. The settings on record: Gynecologic cancer cell panel viability, ATPlite luminescence, 48 h; series mostly up to 57.5 µM. In short, it runs like this:
as §1
(In general: Cellular ATP, detected with luciferase, serves as a proxy for viable cell number.)

Test [3] relates to Hek293T. Described as above. Particulars: Gynecologic cancer cell panel viability, ATPlite luminescence, 48 h, control line for the selectivity index; series mostly up to 57.5 µM. In short, it runs like this: as §1
For test [4], the system named is OV90. The description is as above. Particulars: Gynecologic cancer cell panel viability, ATPlite luminescence, 48 h; series mostly up to 57.5 µM. In outline: as §1
Test [5] has as its system SKOV3. The test is described as above. The settings on record: Gynecologic cancer cell panel viability, ATPlite luminescence, 48 h; series mostly up to 57.5 µM. In outline:
as §1

Test [6] relates to Tov112D. Described as above. Particulars: Gynecologic cancer cell panel viability, ATPlite luminescence, 48 h; series mostly up to 57.5 µM. In outline:
as §1

In test [7] the test system is Es-2. The description is as above. Particulars: Gynecologic cancer cell panel viability, ATPlite luminescence, 48 h; series mostly up to 57.5 µM. In short, it runs like this: as §1
Test [8] deals with HeLa. The description is as above. Particulars: Gynecologic cancer cell panel viability, ATPlite luminescence, 48 h; series mostly up to 57.5 µM. In short, it runs like this:
as §1

Test [9] concerns PA-1. The test is described as above. Particulars: Gynecologic cancer cell panel viability, ATPlite luminescence, 48 h; series mostly up to 57.5 µM. In outline: as §1
In test [10] the test system is JEG-3. Described as above. The settings on record: Gynecologic cancer cell panel viability, ATPlite luminescence, 48 h; series mostly up to 57.5 µM. In short, it runs like this: as §1
Test [11] concerns Tov-21-G. The test is described as above. Particulars: Gynecologic cancer cell panel viability, ATPlite luminescence, 48 h; series mostly up to 57.5 µM. In short, it runs like this:
as §1

The nature of test [12]: qHTS assay to identify inhibitors of the type 1 interferon - major histocompatibility complex class I in skeletal muscle: Counter screen cell viability and HiBit confirmation (AID 1347412). Also: nearly all actives have a fitted effect of over 60% in size. Particulars: iHSKM muscle cells + IFN-b, HiBiT or CellTiter-Glo, 24 h; HiBiT. In short, it runs like this: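 Human myoblast knock-in line, 4.0 ng/ml IFN-beta stimulation, 24 h compound treatment. Endpoints: HiBiT lytic luminescence (HLA-B level) and CellTiter Glo (ATP). Dosing 12 concentrations, 3-fold steps, 46 uM highest final.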
(Quantitative high-throughput screening tests each substance at several concentrations.)

Inconclusive results are not listed. The source made the active and inactive calls. Calls follow the shape of the dose curve; as a rule, active = well fitted curve in the direction sought with a large enough effect; inconclusive = small, poorly fitted or top-dose-only effect, or another doubt; inactive = no such curve, though single readings can be large; an effect the other way counts as inactive or inconclusive.
Potency is read from the fitted curve at half-maximal effect.

On to `Cc1ccccc1-n1c([C@H](C)Nc2nc(N)nc3nc[nH]c23)nc2cccc(C)c2c1=O`, for which the Potency entry in test [1], in test [3], in [4], in [5] and in [6] was “inactive” each time. Also, the Potency in test [2] is 31.6 µM (active).
As to `FC(F)(F)c1ccc(Nc2nc(-c3c(C(F)(F)F)nc4ccccn34)cs2)cc1`, the Potency in test [1] was 20 µM (active); in test [7] it was 2 µM (active); in test [8], 0.891 µM (active); in test [9], 1.26 µM (active); in test [6] it was 0.708 µM (active). Moreover, in [2], the Potency entry is “inactive”.
For the compound `C=C(C(=O)OC)C1C(O)CC2(C)C(O)CCC(=O)C2C1O` (centres undefined), the Potency entry in test [1], in test [2], in test [3], in [10] and in test [4] was “inactive” in each case.
As for `COc1cc(Br)c(Nc2nc(-c3c(C)nc4ncccn34)cs2)c(Br)c1`, the Potency result in test [1] and in test [2] was “inactive” throughout. In addition, the Potency in [7] was 8.91 µM (active); in [9], 4.47 µM (active); in test [5], 8.91 µM (active); in test [11] it was 10 µM (active).
In the case of `Cc1cc(Nc2cc(N3CCN(C)CC3)nc(/C=C/c3ccccc3)n2)n[nH]1`, the Potency in [1] was 28.2 µM (active); in [2], 3.55 µM (active); in test [9] it was 2.51 µM (active); in test [12] it was 11.1 µM (active). The Potency entry in test [7] is “inactive”.
On to `CC1COC(Nc2ccc3ncnc(Nc4ccc(OCc5nccs5)c(Cl)c4)c3c2)=N1` (centres undefined), for which the Potency entry in test [1], in [7], in test [8], in test [10] and in test [9] was “inactive” throughout. Besides, in test [5], the Potency was 15.8 µM (active).
Turning to `c1ccc(-c2csc(N3CCOCC3)n2)cc1`, the Potency entry in [1], in test [2], in test [7], in test [10], in test [4] and in test [9] was “inactive” throughout. Also, the Potency result in test [5], in [11] and in test [6] was “inactive” in each case.
As for `O=C1C=CC2OC(c3ccccc3)C(O)C2O1` (centres undefined), the Potency result in [1], in test [2], in test [8], in [4], in test [5] and in test [6] was “inactive” throughout.
For `COc1ccc(/C=C/C(=O)O[C@@H]2[C@@H](O)[C@H](C)O[C@@H](O[C@H]3[C@@H]4C=CO[C@@H](O[C@H]5O[C@@H](CO)[C@H](O)[C@@H](O)[C@@H]5O)[C@@H]4[C@@]4(CO)O[C@@H]34)[C@@H]2OC(C)=O)cc1`, the Potency result in [1], in test [7], in test [8], in test [3], in test [10] and in test [4] was “inactive” in each case. Also, the Potency result in [9], in test [5], in [11] and in [6] was “inactive” each time.
As for `CC(Oc1cc(-n2cnc3ccc(CN4CCN(C)CC4)cc32)sc1C(N)=O)c1ccccc1C(F)(F)F` (centres undefined), the Potency is 8.91 µM (active) in [1]; 7.94 µM (active) in test [7]; 3.55 µM (active) in test [8]; 5.62 µM (active) in [10]; 11.2 µM (active) in test [9]. Moreover, the Potency entry in test [4] is “inactive”.
Consider `COc1ccc2[nH]c3c(-c4cccc5ccccc45)nccc3c2c1`, for which the Potency is 2.82 µM (active) in test [1]; 1.41 µM (active) in test [2]; 1.58 µM (active) in [7]; 0.891 µM (active) in test [8]; 0.891 µM (active) in test [9]; 1.41 µM (active) in test [6].
For the compound `C[C@@H]1COCCN1c1cc(C2(S(C)(=O)=O)CC2)nc(-c2cccc3[nH]ccc23)n1`, the Potency in test [1] was 4.47 µM (active); in test [7], 3.16 µM (active); in test [3], 7.94 µM (active); in test [10], 7.08 µM (active); in [9] it was 11.2 µM (active); in test [5], 3.16 µM (active). Also, the Potency in test [11] is 1.78 µM (active).
For `CC[C@H](CO)Nc1nc(NCc2ccc(-c3ccccn3)cc2)c2ncn(C(C)C)c2n1`, the Potency in test [1] was 1.26 µM (active); in test [2], 2.51 µM (active); in [7] it was 0.794 µM (active); in test [8], 3.16 µM (active); in test [9] it was 1 µM (active); in [6], 1.78 µM (active).
For `NCc1ccc(Nc2ncc(F)c(Nc3ccccc3)n2)cc1`, the Potency result in [1], in [2], in [3], in [10], in [4] and in test [6] was “inactive” in each case. The results for the Potency in test [8] and in [9] were 15.8 µM (active) and 12.6 µM (active), respectively.
On to `C=CC(C)(C)c1[nH]c2cc3c(cc2c1CC1NC(=O)C2=CCCN2C1=O)C=CC(C)(C)O3` (centres undefined), for which the Potency result in [1], in test [2], in test [8], in test [3], in test [10] and in test [4] was “inactive” each time. In addition, the Potency result in test [5], in test [11] and in test [6] was “inactive” each time.
Consider `CN(C)C/C=C/C(=O)Nc1cccc(C(=O)Nc2ccc(Nc3nccc(-c4cccnc4)n3)cc2)c1`, for which the Potency was 12.6 µM (active) in test [1]; 7.08 µM (active) in test [2]; 20 µM (active) in test [8]; 10 µM (active) in test [4]; 10 µM (active) in test [6].
Turning to `C=C1C(=O)OC2/C=C(\CO)CC/C=C(\C=O)CC(OC(=O)CC(C)C)C12` (centres undefined), the Potency entry in test [1], in test [2], in [8], in test [3], in [10] and in [4] was “inactive” in each case. The Potency entry in test [6] is “inactive”.
Take `COc1ncc2cc(C(=O)Nc3cc(C(=O)NCc4cccc(Cl)c4)ccc3Cl)c(=O)[nH]c2n1`: the Potency entry in [1], in test [2], in test [7], in test [3], in test [10] and in [4] was “inactive” throughout. Also, the Potency entry in test [9] and in test [5] was “inactive” throughout.
Turning to `N#Cc1cc(F)cc(-c2nc(-c3ccccn3)no2)c1`, the Potency result in test [1], in test [2], in test [3] and in [6] was “inactive” in each case.
`CCCCNc1ncc2c(-c3ccc(F)cc3)nn(CC3CCC(N)CC3)c2n1` (centres undefined): the Potency in test [1] was 11.2 µM (active); in test [2] it was 10 µM (active); in test [8], 10 µM (active); in [11] it was 7.94 µM (active).
